In the library only some 1.6% were active in any assay of this set; here they are far more common.
Bfl-1 A1 inh: inhibitors of the anti-apoptotic protein A1, read as caspase activation; MEF A1-2A-BIM cells, Caspase-Glo 3/7 luminescence, 3 h; percent of clofoctol response, vehicle zero; hit rate 0.066% among 330,000; caspase activation, % (concentration not given with the values);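 active means over half of replicate activation scores above 10%, or exactly half above 10 with the replicate mean above 10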
DYRK1A inh: blocks rat Dyrk1A kinase activity. ADP-Glo luminescence, NFATc1 peptide. inhibition, % at 12.5 µM. hit rate 0.43% among 310,000; in the data active means inhibition above about 50%;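 further: plate controls were vehicle with enzyme for no effect and no enzyme for full effect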
Beta2AR agonist: human beta-2 adrenergic receptor agonism by FAP; Am2.2-beta2AR cells, FAP receptor internalization, flow cytometry; response, % (no concentration beside the values); hit rate 0.43% among 340,000; AID 504454;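 active means response above a set limit, near 3 SD of response in nonfluorescent compounds, cut at about 42% in these data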
Target sequence (P07550 whole entry, looked up): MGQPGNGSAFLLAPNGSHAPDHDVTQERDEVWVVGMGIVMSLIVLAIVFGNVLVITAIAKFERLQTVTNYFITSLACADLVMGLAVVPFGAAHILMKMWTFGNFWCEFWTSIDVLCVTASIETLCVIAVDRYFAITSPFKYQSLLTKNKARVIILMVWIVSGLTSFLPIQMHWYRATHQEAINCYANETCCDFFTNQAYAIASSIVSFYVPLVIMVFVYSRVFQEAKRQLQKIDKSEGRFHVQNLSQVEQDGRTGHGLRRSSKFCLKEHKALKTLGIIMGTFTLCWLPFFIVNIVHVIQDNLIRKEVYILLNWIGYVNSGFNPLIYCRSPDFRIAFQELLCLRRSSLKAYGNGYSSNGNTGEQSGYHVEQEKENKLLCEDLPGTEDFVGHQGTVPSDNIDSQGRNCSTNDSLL
dFosB act: enhances mouse delta FosB homodimer DNA binding; P13346; purified delta FosB, TAMRA-CDK5 oligo fluorescence polarization; percent of positive-control signal above neutral wells; activation, % at 25 µM; hit rate 0.99% among 340,000; AID 493131;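 active means mean activation above about 17%, with every replicate also reaching it, limit read from the data, passing the limit was not always enough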
Active calls of the source: *; · = no result given.

SMILES | Bfl-1 A1 inh | DYRK1A inh | Beta2AR agonist | dFosB act
CCN(CC)CCOC(=O)c1ccc(N/C=C(/C#N)c2nc(-c3ccc(OC)c(OC)c3)cs2)cc1 | 0 | 0 | 18 | 165*
CN(C)C=Nc1ncc2c3ccccc3n(Cc3ccccc3)c2c1C#N | 0 | -12 | -8 | 2
O=C(Nc1cccc(F)c1)Nc1ccnn1C1CCN(C(=O)c2cscn2)CC1 | 1 | 1 | 0 | 6
COCCSc1nc(N)c(NC(=O)c2ccc(OC)cc2)c(=O)[nH]1 | 0 | 15 | 2 | -4
CNc1cc(C)c(C#N)c2nc3ccccc3n12 | 1 | 21 | 14 | -2
c1ccc2c(c1)CC/C2=N/Nc1nc2ccccc2[nH]1 | -4 | 2 | -1 | 31*
O=C(COc1ccc(/C=C2/NC(=O)NC2=O)cc1)Nc1ccc(F)cc1 | -1 | -1 | 15 | 40*
Cc1c(CCCl)c(Cl)n2c(nc3ccccc32)c1C#N | · | · | 57* | -5
COc1ccc2nc(NC(=O)CC3Oc4ccccc4NC3=O)sc2c1 (stereo not drawn) | 0 | -3 | 5 | 7
Cc1noc(C)c1NC(=O)N(C)C[C@H]1Oc2c(NS(=O)(=O)c3cn(C)cn3)cccc2C(=O)N([C@H](C)CO)C[C@@H]1C | 0 | -5 | -1 | 4
N#Cc1ccccc1Cn1c(=O)n(CCCC(=O)NCc2ccc3c(c2)OCO3)c(=O)c2ccccc21 | 1 | -4 | 2 | 1
CCCCCCCCCCCCCCCC[n+]1ccc(C(N)=O)cc1 | 1 | 1 | 15 | 45*
Cc1nc2nc(C)n(CCN3CCOCC3)c(=O)c2c(-c2cccc([N+](=O)[O-])c2)c1C(=O)CCCCCCCCCCN1CCC(c2ccccc2)(c2ccccc2)CC1 | · | 4 | 33 | 37*
CCCCCCCCCCCCCCCC[n+]1ccc(/C=N/O)cc1 | 1 | -4 | 3 | 38*
CCN(CC)CCC(=O)Nc1cccc2c1C(=O)c1ccccc1C2=O | 0 | 27 | -79 | 35*
COC(=O)CCSc1cc(NCCOC(C)=O)c([N+](=O)[O-])c2nonc12 | 0 | -9 | 62* | -12
CCOC(=O)N1CCC(=NNc2nc3ccccc3s2)CC1 | -3 | -1 | 35 | -11
Cc1ccc(NC(=S)Nc2ccc(S(=O)(=O)N3CCOCC3)cc2)cc1S(=O)(=O)N1CCOCC1 | 0 | -1 | 14 | -10
O=C(Nc1cccc(-c2cn3cccnc3n2)c1)c1ccco1 | 1 | 0 | -17 | -19
COc1ccc(/C=N/NC(=O)c2cc(Br)ccc2O)cc1Cn1cc(Cl)cn1 | 0 | 0 | 1 | 3
C#CCOCCOCCOCCNc1nc(N2CCN(C(=O)CCCCCCCCCCNC(=O)Cn3cc(C[C@@H](C)O)nn3)CC2)nc(N2CCN(C(=O)CCCCCCCCCCNC(=O)[C@@H]([C@H](C)O)n3cc(C)nn3)CC2)n1 | 0 | -1 | 21 | -2
Clc1ccc2c(N/N=C/c3ccc(Br)cc3)ccnc2c1 | 1 | 1 | 61* | 34*
CCOc1ccc(NC(=O)Cn2nnc(C(=O)NCCc3ccc(OC)c(OC)c3)c2N)cc1 | 1 | -1 | 1 | 32*
O=S(=O)(c1ccc(SCCOc2ccc(F)cc2)nc1)N1CCCC1 | 0 | · | 3 | -4
COc1ccc(C(=O)Cn2nnc(-c3ccccc3NC(=O)C3CCCCC3)n2)cc1 | 1 | 0 | 13 | 0
SMILES | Bfl-1 A1 inh | DYRK1A inh | Beta2AR agonist | dFosB act
Cc1cc2cc(CNC(=O)c3ccc(S(=O)(=O)N4CCCC4)cc3)ccc2n1C | 1 | 5 | -2 | -8
Cc1ccc(-c2cc(C(=O)NC3=NCCS3)c3ccccc3n2)cc1C | -2 | -1 | -8 | 13
CCN(CC)CCNC(=O)c1c(C)n(-c2ccccc2)c2cc(Br)c(OC)cc12 | 1 | 7 | 23 | 26*
O=C(c1ccco1)N1N=C(c2cccs2)CC1c1ccccc1O (stereo not drawn) | 0 | · | 1 | 27*
CCC(C)c1ccc(C2C3=C(Nc4nc(N)[nH]c(=O)c42)c2ccccc2C3=O)cc1 (stereo not drawn) | -1 | -1 | -1 | 33*
COc1ccc2c(-c3ccc(OCCN4CCCCC4)cc3)c(-c3ccccc3OC)sc2c1 | · | 0 | 16 | 48*
NC(=O)C1CCN(c2nc(-c3cccnc3)cs2)CC1 | 0 | -2 | -11 | 33*
O=C(CSc1nnnn1-c1ccccc1)Nc1ncc(Cc2cccc(Cl)c2Cl)s1 | 1 | 1 | 3 | 77*
O=C(c1ccc(OC2CCN(Cc3ccccc3OC(F)F)CC2)cc1)N1CCCC1 | 0 | 6 | -1 | -9
C#CCOCCOCCOCCNc1nc(N2CCN(C(=O)[C@H](CCCCN)n3cc([C@@H](N)CC(C)C)nn3)CC2)nc(N2CCN(C(=O)[C@H](Cc3cc4ccccc4[nH]3)n3cc([C@@H](N)Cc4ccc(O)cc4)nn3)CC2)n1 | 0 | 8 | -6 | 59*
Cc1ccc(NC(=O)c2nc[nH]c2C(=O)NCCN(CCNC(=O)c2[nH]cnc2C(=O)Nc2ccc(C)cc2)CCNC(=O)c2[nH]cnc2C(=O)Nc2ccc(C)cc2)cc1 | -1 | 6 | -2 | 48*
Cc1cc(C(=O)OCC(=O)Nc2c(Cl)cccc2Cl)c(C)o1 | 1 | -2 | 1 | 22*
CCOC(=O)CS(=O)(=O)c1nc(-c2ccc(F)cc2)cc(C(F)(F)F)n1 | 1 | 8 | 104* | -14
CCN(C(=O)CCN1C(=O)c2ccccc2S1(=O)=O)c1ccccc1 | 5.7* | 8 | 0 | -2
CCn1nc(NS(=O)(=O)c2ccccc2)c2cc3ccccc3nc21 | 2 | -2 | 3 | -4
COc1ccc(CC(=O)NNC(=O)c2c(-c3ccccc3Cl)noc2C)cc1OC | 0 | -6 | -3 | 4
CCCCNC(=S)Nc1ccc2nc(N3CCN(CC)CC3)cc(C)c2c1 | -1 | 6 | -41 | -5
C1=C[C@H]2CC[C@@H]1N(c1ccccc1)O2 | · | -2 | -4 | 0
O=C(NNC(=O)c1cccs1)c1cccc(F)c1 | -1 | 3 | 13 | -1
COc1cccc(-c2noc(-c3cccs3)n2)c1 | -13 | -1 | 2 | -7
Cc1ccc(NC(=O)CC2S/C(=N/N=C/C=C/c3ccccc3)NC2=O)cc1Cl (stereo not drawn) | 0 | 0 | -1 | -13
FC(F)(F)c1cc(-c2ccccc2)nc(-n2cc(Cl)cn2)n1 | 0 | 7 | -15 | -20
O=C(NCC(F)(F)F)c1ccc(S(=O)(=O)Nc2ccccc2N2CCCC2)cc1 | 0 | -1 | 4 | 53*
CCc1ccc(C2NC(=S)NC3=C2C(=O)N(c2ccccc2OC)C(c2ccc(CC)cc2)N3)cc1 (stereo not drawn) | 0 | -2 | 15 | 101*
CCCCN1/C(=C/c2ccc3ccccc3[n+]2CC)Sc2ccccc21 | · | 4 | · | 27*
SMILES | Bfl-1 A1 inh | DYRK1A inh | Beta2AR agonist | dFosB act
N=C1/C(=C\c2ccc(-c3cccc(Cl)c3)o2)C(=O)N=C2SC=C(c3ccccc3)N12 | -1 | 2 | 57* | -9
Fc1ccc2[nH]c3c(c2c1)CN(C(=S)NCc1ccccc1)CC3 | 0 | -3 | 0 | -5
O=C(CCS(=O)(=O)c1ccccc1)N(CCCN1CCOCC1)c1nc2ccc(F)cc2s1 | 5.3* | -1 | 6 | -7
CC(C)c1cc(C(=O)N2CCCC(N3CCN(c4ccc(F)cc4)CC3)C2)n(C)n1 (stereo not drawn) | · | 2 | -3 | 2
O=C(/C=C/c1ccc2c(c1)OCO2)NCCSCc1c(Cl)cccc1Cl | -1 | 11 | 77* | -1
CN(C(=O)c1ccc(N2CCCCC2)c([N+](=O)[O-])c1)C1(C)CCS(=O)(=O)C1 (stereo not drawn) | 0 | 0 | -10 | -6
O=C(Nc1cccc(C(F)(F)F)c1)C1CCN(S(=O)(=O)c2ccc(N3CCCC3=O)cc2)CC1 | 1 | -1 | -8 | -1
O=C(COC(=O)c1cc(NS(=O)(=O)c2cccs2)ccc1O)Nc1cc(Cl)ccc1Cl | 0 | 0 | 9 | 51*

Screens (PubChem BioAssay)
